Source: PubChem BioAssay (NCI)
About 83,000 compounds went through this panel and 20% of them were active in at least one assay; those are over-represented in the sample as a whole.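 Growth was measured after 48 h exposure to one concentration of compound in 96-well plates. Values under 10 count as active.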 The source made the active and inactive calls.

Tested on: HCC-2998 colon
Assay: NCI-60 one-dose screen, 48 h (100 = growth as untreated, 0 = no growth, -100 = all killed)
Settings: 10 µM unless noted
Protocol: Growth inhibition of the HCC-2998 human tumor cell line is measured as a screen for anti-cancer activity. Cells are grown in 96 well plates and exposed to the test compound for 48 hours. Compounds are tested at a single concentration, which is 10^-5 M for most compounds. The reported endpoint is percent growth (GI% or GIPRCNT), where numbers from 0 - 100% represent growth inhibition, and numbers from -100% - 0 represent cell death. For example, a value of 40 represents 60% growth inhibition. A value of 0 means no net growth occurred over the course of the experiment. A value of -40 indicates 40% of cells at the beginning of the experiment died by the end of the experiment. A value of -100 means all cells are dead at the end of the experiment.
NCI-60 Human Tumor Cell Lines Screen was performed using the standard one-dose NCI protocol, which is described in more detail at https://dtp.cancer.gov/discovery_development/nci-60/default.htm.
Compounds with GIPRCNT values below 10 were considered active. Activity score was based on GIPRCNT using the following formula: […]
Score is 0 for GIPRCNT values of 100 or above, 50 for GIPRCNT values of 0, and 100 for GIPRCNT values of -100.

SMILES	growth
CC[C@H](C)[C@H](NC(=O)[C@H]1CCCCN1C)C(=O)N(C)[C@H](C[C@@H](OC(C)=O)c1nc(C(=O)NC23CC(C(=O)OC)(C2)C3)cs1)C(C)C	10.4% (inactive)
COc1ccc(Nc2ccc([N+](=O)[O-])cc2[N+](=O)[O-])cc1CN(CCCl)CCCl	37.7% (inactive)
COc1ccc(N(CC(=O)NCCC[Te]c2ccccc2)C(=O)CCSC2=C(C)C(=O)c3ccccc3C2=O)cc1	-35.4% (active)
N#CC1(c2ccccc2)CCN(Cc2ccccc2)CC1	113% (inactive)
CC12CCC=CC1CCC1C2CCC2(C)C(c3ccc(=O)oc3)CCC12O (stereo not given)	-21.5% (active)
COC(=O)C1CCC(NC(=O)c2csc([C@@H](C[C@H](C(C)C)N(C)C(=O)[C@@H](NC(=O)[C@H]3CCCCN3C)C(C)C)OC(C)=O)n2)CC1 (stereo not given in full)	20.2% (inactive)
CCN(CC)CCOC(=O)C(OC(C)C)(c1ccccc1)c1ccccc1	108% (inactive)
CCCC[C@H](NC(=O)[C@H]1CCCN1C)C(=O)N(C)[C@H](C[C@@H](OC(C)=O)c1nc(C(=O)N[C@@H](Cc2ccccc2)C[C@H](C)C(=O)OCC)cs1)C(C)C	14.2% (inactive)
COc1ccc(/C=C\c2cc(OC)c(OC)c(OC)c2)c(NS(=O)(=O)c2ccc(Cl)cc2)c1O	12.7% (inactive)
C[n+]1c(/C=C/c2ccc(N(CCCl)CCCl)cc2)sc2ccccc21	84.4% (inactive)
O=[As](O)(O)c1ccccc1[As](=O)(O)O	101% (inactive)
O=C1C2C(C(=O)[N]1[Hg][c]1cccs1)C1(Cl)C(Cl)=C(Cl)C2(Cl)C1(Cl)Cl (stereo not given)	49.7% (inactive)
CC(=O)O[C@H](C[C@H](C(C)C)N(C)C(=O)[C@@H](NC(=O)[C@H]1CCCCN1C)C(C)C)c1cccc(C(=O)N[C@@H](Cc2ccccc2)C[C@H](C)C(=O)O)n1	9.77% (active)
c1ccc(Nc2nc(-c3ccccc3)c[se]2)cc1	86.5% (inactive)
N#CC1C(C#N)C2CCC1C1C2N1c1ccccc1 (stereo not given)	102% (inactive)
COc1ccc(/C=C\c2cc(OC)c(OC)c(OC)c2)cc1NS(=O)(=O)c1ccc(Cl)cc1	74.8% (inactive)
CCCCN1CCCC[C@@H]1C(=O)N[C@H](C(=O)N(C)[C@H](C[C@@H](OC(C)=O)c1nc(C(=O)NC2CCC(C(=O)OC)CC2)cs1)C(C)C)C(C)C (stereo not given in full)	67.6% (inactive)
CCn1nccc1NC(=O)C(=O)c1cn(Cc2ccc(F)cc2)c2cccc(OC)c12	102% (inactive)
Clc1cccc(Cl)c1Cl	99.8% (inactive)
O=C1C2CCC1C(N1CCCC1)CC2 (stereo not given)	106% (inactive)

SMILES	growth
C=CC1=C[C@@H]2[C@@H]3O[C@]4(CC[C@H](O4)[C@@H](C)C[C@@H](O)C3=O)C[C@H](O)C3=NCC[C@@]32CC1	-81.2% (active)
Cc1cc(-c2nc3cc(F)ccc3[se]2)cc(F)c1N	35.5% (inactive)
CCn1c2ccccc2c2cc(C(=O)c3cccc4c3CCCN4)ccc21	104% (inactive)
CC[CH2][Sn]([Cl])([Cl])[CH2]CC	87.7% (inactive)
Cc1cc(N(CCCl)CCCl)ccc1C=Nc1cccnc1	90.7% (inactive)
O=C(O)c1c(Cl)n(Cc2ccc(O)cc2)c2ccc(O)cc12	119% (inactive)
Cn1cc(-c2csc(-c3cn(CCCCN4CCCCC4)c4ccc(F)cc34)n2)c2cccnc21	96.5% (inactive)
O=C(CC1(O)C(=O)Nc2ccc(Cl)cc21)c1ccc(C(=O)NCC2CCC3(CC2)OOC2(CCCCC2)OO3)cc1 (stereo not given)	83.6% (inactive)
O=[N+]([O-])c1ccc(OP(=O)(CCl)N(CCCl)CCCl)cc1 (stereo not given)	105% (inactive)
COc1ccc(/C(C)=C(\c2ccc(OCCN3CCOCC3)cc2)c2ccc(OC(=O)Cc3ccccc3)cc2)cc1	102% (inactive)
CC(=O)C(c1c(O)c2ccccc2oc1=O)c1cc(=O)oc2c1ccc1ccccc12 (stereo not given)	104% (inactive)
Fc1ccc(N2COOC3(OOC2)C2CC4CC(C2)CC3C4)cc1	106% (inactive)
O=[N+]([O-])c1cnc[nH]1	102% (inactive)
O=c1[nH]cc(N(CCCl)CCCl)c(=O)[nH]1	61.6% (inactive)
ClC1=C(Cl)C(Cl)(C2(Cl)C(Cl)=C(Cl)C(Cl)=C2Cl)C(Cl)=C1Cl	52.1% (inactive)
CC(=O)OC1CCC2C3CCC4=C/C(=N/OC(=O)c5ccc(N(CCCl)CCCl)cc5)CCC4(C)C3CC(C)C12 (stereo not given)	98.6% (inactive)
CC1(C)C(C(=O)c2cn(CCCCF)c3ccccc23)C1(C)C	116% (inactive)
ClCCN(CCCl)c1ccc(/C=N/Nc2ncnc3nc[nH]c23)cc1	94.6% (inactive)
CC(=O)O[C@H](C[C@H](C(C)C)N(C)C(=O)[C@@H](NC(=O)[C@H]1CCCCN1C)C(C)C)c1nc(C(=O)N[C@@H](Cc2ccccc2)C[C@H](C)C(=O)O)c(C)s1	14% (inactive)
CC[C@]12C=CCN3CC[C@@]4(c5ccc(OC)cc5N(C)[C@H]4[C@@](O)(C(=O)OC)[C@@H]1OC(=O)CCCC[P+](c1ccccc1)(c1ccccc1)c1ccccc1)[C@@H]32	15.9% (inactive)
